Bioassay records from PubChem BioAssay.
TEAD-YAP block: TEAD-YAP interaction inhibition. HEK-TIYL cells, TEAD-Gal4/YAP UAS-luciferase luminescence. inhibition, % at 9.12 µM. 640,000 compounds, 1.4% hits. AID 1259422; in the data active means inhibition above about 32%;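 further: 0% = median of test compound wells and 100% = reference inhibitor wells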
MITF inh: blocks human microphthalmia-associated transcription factor. AlphaScreen MITF homodimerization, bead proximity signal. inhibition, % at 2.6 µM. 650,000 compounds, 0.91% hits; in the data active means inhibition above about 50%;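 further: 0% = vehicle wells with protein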
GPR151 ag: activates the human receptor GPR151; PathHunter beta-arrestin GPR151 cells, luminescence; activation, % at 11.2 µM; Q8TDV0; 650,000 compounds, 1% hits; AID 1508602; in the data active means activation above about 4.9%;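 further: 0% = median of compound wells and 100% = cells with positive control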
Target sequence (Q8TDV0 whole entry, looked up): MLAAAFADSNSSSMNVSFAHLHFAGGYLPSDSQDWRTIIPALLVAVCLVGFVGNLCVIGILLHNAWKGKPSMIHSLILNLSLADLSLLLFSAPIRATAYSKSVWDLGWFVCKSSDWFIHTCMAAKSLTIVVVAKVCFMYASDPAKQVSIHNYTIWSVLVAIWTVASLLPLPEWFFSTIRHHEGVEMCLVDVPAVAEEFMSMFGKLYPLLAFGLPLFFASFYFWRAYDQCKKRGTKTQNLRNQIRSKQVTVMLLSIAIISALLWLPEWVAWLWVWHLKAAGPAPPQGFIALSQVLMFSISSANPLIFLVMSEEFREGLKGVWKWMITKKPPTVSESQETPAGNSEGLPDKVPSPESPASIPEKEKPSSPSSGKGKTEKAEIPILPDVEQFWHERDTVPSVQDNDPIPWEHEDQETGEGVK
FBW7 activator: human FBW7 E3 ligase activation, primary screen; Q969H0; normalized activity (activation), % at 26.1 µM; AlphaScreen FBW7–phospho-cyclin E peptide binding, activator screen; 650,000 compounds, 0.13% hits; in the data active means normalized activity above about 1.9%;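 further: purified mutant Fbw7 with reduced substrate affinity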
GPR151 conf act: human GPR151 activation, confirmation screen; activation, % at 11.2 µM; GPR151 PathHunter beta-arrestin cells, luminescence, 90 min; % of EA-reagent control over plate median; 6,700 tested, under 10 active; shares compounds with GPR151 ag; AID 1508609;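 active means mean percent activation across replicates above the confirmation screen cutoff of 4.91%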
GPR119 counter: GPR119 activation, counter-screen for GPR151 activators | 6,700 compounds, 0.3% hits | GPR119 PathHunter beta-arrestin cells, luminescence, 90 min; 0 = compound-well median, 100 = enzyme-acceptor control | shares compounds with GPR151 ag | activation, % at 11.2 µM;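 active means mean percent activation in the counterscreen above 29.09%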;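 further: counterscreen on off-target GPR119 to flag nonselective hits from the GPR151 activator screen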
* = called active by the depositor; nt = no result given. Most compounds without a hit are left out; they make up all but 3.5% or so of the library.

SMILES | TEAD-YAP block | MITF inh | GPR151 ag | FBW7 activator | GPR151 conf act | GPR119 counter
O=C(N/N=C/c1ccccc1O)c1ccc(F)cc1 | -34 | 27 | 0 | 0 | nt | nt
CCN(CC)c1nc(NCc2cccnc2)nc(N2CCN(c3ccccn3)CC2)n1 | -1 | 7 | 6.0* | 0 | -1 | -14
S=C(NC1CCCCC1)N1CCN(Cc2ccco2)CC1 | -16 | -21 | 3 | 0 | nt | nt
CCN(CC)c1nc(NCCO)nc(N2CCN(c3ccccn3)CC2)n1 | 5 | 14 | 7.6* | 0 | 0 | -4
CC(C(=O)Nc1cccc([N+](=O)[O-])c1)N1C(=O)C2C3C=CC(C4CC34)C2C1=O (stereo not given) | -1 | 9 | 8.6* | 0 | 0 | -9
COc1cc(NC(=O)c2c(-c3ccccc3Cl)noc2C)c(OC)cc1Br | 13 | -1 | -1 | 0 | nt | nt
O=[N+]([O-])c1ccccc1S(=O)(=O)N1CCN(Cc2ccccc2)CC1 | -11 | 1 | -1 | 0 | nt | nt
FC(F)(F)c1ccc(Cn2cnc3c(NC4CCN(Cc5ccccc5)CC4)nc(Nc4ccccc4)nc32)cc1 | 4 | 16 | -1 | 0 | nt | nt
CCOC(=O)C1CCN(c2c(NCCCc3ccccc3)c(=O)c2=O)CC1 | -4 | 4 | 9.9* | 0 | 0 | 4
COc1ccc(OC)c(Cc2nnc(CCC(=O)NCc3nc4ccccc4s3)o2)c1 | -9 | -6 | 6.3* | 0 | 1 | 12
COc1cccc(NC2=NCC(=O)N2Cc2ccc(F)cc2)c1 | -16 | -5 | 6.0* | 0 | 1 | 9
FC(F)(F)c1ccc(Cn2cnc3c(Nc4ccccc4)nc(Nc4ccccc4)nc32)cc1 | 5 | 7 | 6.2* | 0 | 0 | 4
CC(=O)c1cccc(OCCCN2CCCCC2)c1 | 0 | 32 | 1 | 0 | nt | nt
COc1ccccc1Nc1ncnc2c1c(-c1ccccc1)cn2-c1ccccc1 | 8 | 6 | 6.8* | 0 | 1 | 11
NC(=O)c1c(NC(=O)CCSc2ccc(F)cc2)sc2c1CCCC2 | 1 | 8 | 7.1* | 0 | 0 | 4
O=C(Cc1cc(=O)[nH][nH]1)N/N=C/C=C/c1ccccc1 | 7 | 27 | 5.3* | 0 | -1 | 6
CCN(CC)C(=O)CN(c1cccc(OC)c1)S(C)(=O)=O | 2 | -1 | 12* | 0 | 1 | -6
N#Cc1ccc(C(=O)Nc2ccccc2[N+](=O)[O-])c(F)c1 | -1 | 3 | 0 | 0 | nt | nt
CCCCN1C(=O)C(O)=C(C(C)=O)C1c1ccc(OC)cc1OC (stereo not given) | -1 | 10 | 5.2* | 0 | 1 | 12
CC1C2CCCN2CCN1Cc1cccc([N+](=O)[O-])c1 (stereo not given) | -8 | 5 | 9.7* | 1 | -1 | -9
COc1cccc(-c2noc(C(C)Oc3ccccc3)n2)c1 (stereo not given) | -26 | -7 | 1 | 0 | nt | nt
CN(CCO)C1=CC(=[N+]2CCOCC2)CC(C)(C)C1 | 5 | -5 | 1 | 0 | nt | nt
O=C(c1ccc(-c2cccc(Cl)c2Cl)o1)N1CCOCC1 | -77 | 10 | 7.3* | 0 | 0 | -2
COc1cccc(C(=O)Nc2ccc(N3S(=O)(=O)c4ccccc4S3(=O)=O)cc2)c1 | -1 | 7 | 2 | 0 | nt | nt
CC(C)c1ccc(NC(=O)C2C3C=CC4(O3)C2C(=O)N(CCCN2CCOCC2)C4C(=O)NC2CCCCC2)cc1 (stereo not given) | 4 | -8 | 5.5* | 0 | 1 | 12
SMILES | TEAD-YAP block | MITF inh | GPR151 ag | FBW7 activator | GPR151 conf act | GPR119 counter
CN1CCC(CNS(=O)(=O)CCc2ccccc2)CC1 | 2 | 14 | 5.7* | 0 | -1 | -10
O=S1(=O)N=C(CN(C2CC2)C2CCN(Cc3ccccc3)CC2)Nc2ccccc21 | 6 | -1 | 1 | 0 | nt | nt
COC(=O)c1ccc2c(c1)nc(SCc1cccc([N+](=O)[O-])c1)n1c3ccccc3nc21 | -19 | 3 | -1 | 0 | nt | nt
CNCCCOc1ccc(Br)cc1Cl | 8 | 37 | 1 | 0 | nt | nt
Cc1ccc(Cl)cc1N1CCN(C(=O)c2ccc(=O)[nH]c2)CC1 | 11 | 13 | 3 | 0 | nt | nt
O=C(Nc1cccc(S(=O)(=O)NCc2ccco2)c1)c1cc(F)c(F)c(F)c1F | 8 | -6 | 4.9* | 0 | 0 | 4
CC(C)(C)OC(=O)N1CCC[C@H]([C@H](O)c2ccc(F)cc2)C1 | 12 | 15 | 0 | 0 | nt | nt
CN(C)c1ncc(CN2CCN(CCc3ccccc3)C(CCO)C2)s1 (stereo not given) | 10 | 10 | 9.8* | 0 | 0 | 5
CCCCN(C)C(=O)C1CCN(C(=O)c2cnn(-c3ccccc3)c2-n2cccc2)CC1 | 0 | 2 | -2 | 0 | nt | nt
CN1CSC2=C(C#N)C(c3cccc(OCc4ccccc4)c3)CC(=O)N2C1 (stereo not given) | -4 | 8 | 8.7* | 0 | 0 | -7
Cc1ccccc1C(=O)n1cnc2cc([N+](=O)[O-])ccc21 | 7 | -259 | 7.1* | 0 | 1 | -1
CCOc1cc(C2C(C(=O)OCCOc3ccccc3)=C(C)NC3=C2C(=O)CC(c2ccc(OC)cc2)C3)ccc1OC(C)=O (stereo not given) | 4 | 12 | 1 | 2 | nt | nt
C=CCn1c(SCC(=O)Nc2cccc(SC)c2)nnc1-c1ccccc1O | 10 | -6 | 5.7* | 0 | 1 | -2
CCCCOc1ccc(C(=O)Nc2nnc(CC)s2)cc1 | -3 | 7 | -1 | 0 | nt | nt
C=CCOC(=O)CCN1C(=O)c2ccccc2C1=O | -4 | 4 | 20* | 0 | -1 | -10
CC1(c2cccc(Cc3cccc(C4(C)CCCCC4)c3O)c2O)CCCCC1 | 6 | 12 | -2 | 0 | nt | nt
CN(C)c1cccc(Nc2nc(Nc3ccc4c(c3)OCO4)c3ncn(-c4ccsc4)c3n2)c1 | -34 | 7 | 5.0* | 0 | -1 | -13
CC[C@H](Cn1nc(-c2cccs2)ccc1=O)NC(=O)c1ccc2nc(C)[nH]c2c1 | 0 | 18 | 0 | 0 | nt | nt
O=C(CSc1nnc(-c2ccc3c(c2)OCO3)o1)Nc1ccc2c(c1)OCO2 | -39 | 6 | 0 | 1 | nt | nt
Cc1ccc(OCCN(C)Cc2ccc(OCC(O)CN(C)C)cc2)cc1 (stereo not given) | 13 | 9 | 9.9* | 0 | 0 | 7
